Hits are enriched below; roughly 3% of the tested compounds scored in any of these assays.
DRD3 antagonist: blocks the human D3 dopamine receptor | D3R cells, DiscoveRx beta-arrestin luminescence, antagonist mode; hits give low values | hit rate 2.5% among 360,000 | P35462 | max response, negative = inhibition, %; in the data active = max response below about -50%; note: % is set by controls: 0 for no effect and ±100 for the full control effect
Target sequence (P35462 whole entry, looked up): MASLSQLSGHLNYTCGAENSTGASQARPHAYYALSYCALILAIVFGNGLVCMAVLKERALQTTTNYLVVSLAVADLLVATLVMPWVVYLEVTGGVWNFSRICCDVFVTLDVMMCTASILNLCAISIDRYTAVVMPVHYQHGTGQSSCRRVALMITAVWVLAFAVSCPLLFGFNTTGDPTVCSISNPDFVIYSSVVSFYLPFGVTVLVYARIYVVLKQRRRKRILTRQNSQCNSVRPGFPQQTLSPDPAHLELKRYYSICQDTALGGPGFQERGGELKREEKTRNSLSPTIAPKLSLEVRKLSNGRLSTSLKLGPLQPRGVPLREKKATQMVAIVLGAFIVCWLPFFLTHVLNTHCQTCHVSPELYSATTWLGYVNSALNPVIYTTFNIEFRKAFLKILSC
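Cells plated overnight at 1500 cells/well, then exposed to library compounds with dopamine controls for 90 minutes at 37 degrees C. DiscoveRx reagent added for 30–60 minutes at room temperature; luminescence read, quantitative HTS format.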
Nrf2 ARE act: activators of Nrf2 (ARE) signaling | AREc32 ARE-luciferase reporter (MCF7-derived line), luminescence, 24 h | Potency, µM (titrated, usually from 46.1 µM), without a hit: top-dose activation, usual class: activators | hit rate 0.31% among 410,000; note: potency is the fitted concentration of half-maximal effect; % of control where 0% means no effect; nearly all actives have a fitted effect of over 65% in size
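Reporter line AREc32 (ARE-Fluc), seeded overnight in OPTI-MEM with 5% FBS; compound pin-transferred, 24 hr at 37 deg C, 5% CO2; luminescent read-out.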
GRP78 ERSR act: inducers of ER stress response in human glioma cells; U87-MG GRP78 promoter luciferase reporter, 16 h; Potency, µM, for inactives: at the top dose activation, most hits filed as activators; hit rate 0.02% among 420,000; AID 602332; note: potency is the fitted concentration of half-maximal effect; series mostly up to about 76 µM; % of control where 0% means no effect; nearly all actives have a fitted effect of over 35% in size
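Stably transfected U87-MG human glioma cells carrying a GRP78-based luminescent sensor were seeded at 1000 cells/well, pin-dosed with compounds and incubated 16 h. Luciferase reagent was then added, and end-point luminescence was read after 10 min at room temperature.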
DRD3 agonist: D3 dopamine receptor (human) agonism. P35462. hit rate 0.58% among 410,000. max activation, %. D3R DiscoveRx beta-arrestin cells, luminescence, 90 min; in the data active = max activation above about 30%; note: 0% is about no effect
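Cells at 1500/well, incubated overnight, then treated with pinned compounds (dopamine as control) for 90 min at 37 degrees C. DiscoveRx reagent added for 30 - 60 minutes at room temperature; luminescence read.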
Starred values were filed as active, the others as inactive; ? = inconclusive; nt = no result given; ! = not confirmed by another sample. Unless noted, calls come from the whole dose curve; as a rule, active = well fitted curve in the direction sought with a large enough effect; inconclusive = small, poorly fitted or top-dose-only effect, or another doubt; inactive = no such curve, though single readings can be large; an effect the other way counts as inactive or inconclusive.

SMILES	DRD3 antagonist	Nrf2 ARE act	GRP78 ERSR act	DRD3 agonist
Brc1cc(Cc2nnc(-c3ccccc3)o2)c(Br)s1	-5	8.9µM*	2%	4
COc1ccc(NC(=O)Cn2c(SCc3ccc(C)cc3)nc3cccnc32)c(OC)c1	nt	3%	-2%	39*
Cc1ccc(C(=O)/C=C\C(=O)c2ccc(C)cc2)cc1	1	4%	2%	-4
COc1ccc(/C=C/C(=O)Nc2sc3c(c2C(N)=O)CCC(C)C3)cc1OC (configuration not stated)	nt	-1%	-2%	37*
NC(N)=NCCCC(NC(=O)c1ccccc1)C(=O)Nc1ccc([N+](=O)[O-])cc1 (configuration not stated)	-94*	0%	-4%	-44
CC1C/C(=N/N=C2/NC(=O)CS2)CC(C)(C)C1 (configuration not stated)	19	0%	-2%	2
COc1cc(Cl)c(C)cc1N1C(=O)[C@@H]2C[C@H]1CN2Cc1ccccn1	nt	nt	-4%	nt
CC1CCN(CC(O)COC2CCC(C(C)(C)C)CC2)CC1 (configuration not stated)	-56*	0%	-5%	-16
CCN(CC)CCOC(=O)c1cc(Cl)c(N)cc1OC	-58*	-1%	-3%	-70
Cc1cccc(NC(=O)c2ccc(-n3cccn3)c([N+](=O)[O-])c2)c1	-18	0%	5%	-10
CCN(Cc1ccncc1)Cc1ccc2c(c1)CN(C(=O)c1ccc(OC)cc1)CCO2	nt	nt	-3%	nt
O=C(/C=C/c1cccc([N+](=O)[O-])c1)N1CCOCC1	-20	13µM*	-3%	-1
CC1CCN(S(=O)(=O)c2cc(C(=O)NCc3ccc(N(C)C)cc3)n(C)c2)CC1	nt	3%	1%	6
O=C(c1cnc2sccn2c1=O)N1CCN(c2ccccc2Cl)CC1	-7	0%	0%	6
CCc1ccc2c(c1)C1(NN=C(c3ccc(C)cc3)S1)C(=O)N2 (configuration not stated)	-94*	0%	?	-2
Fc1cccc(CN2CCC(Cc3ccccc3)CC2)c1	-53*	-1%	-3%	-5
CC(C)OC(=O)c1cn(-c2ccccc2)nc1-c1ccco1	-17	3.2µM*	-6%	-3
FC(F)(F)c1cnc(NNC(=S)Nc2ccccc2Cl)c(Cl)c1	-75*	5%	-11%	-17
COc1ccc2c(c1)OC(C)CN(CC(=O)NCc1cn[nH]c1-c1ccc(F)cc1)C2 (configuration not stated)	nt	nt	-1%	nt
O=C1/C(=N\S(=O)(=O)c2cccs2)C([n+]2ccccc2)=C([O-])c2ccccc21	-17	1%	-5%	-10
Cc1ccccc1CSc1nnc(NC(=O)C2COc3ccccc3O2)s1 (configuration not stated)	-28	0%	-2%	6
COc1cccc(C(=O)NCC2Cc3cccc(-c4ncccn4)c3O2)c1OC (configuration not stated)	nt	nt	-3%	nt
COc1ccc(Nc2nc3ccccc3nc2NS(=O)(=O)c2cccs2)c(OC)c1	-101*	-1%	-2%	-15
Cc1cccc(C(=O)O[C@@H]2[C@H](Cc3ccccc3)NS(=O)(=O)[C@H]3C[C@@H]4C=C[C@]23O4)c1	-6	1%	-5%	52*
Cc1ccc(C(C)C)c(OCC(=O)NNC(=O)Nc2ccccc2)c1	1	0%	3%	3
SMILES	DRD3 antagonist	Nrf2 ARE act	GRP78 ERSR act	DRD3 agonist
CC(=O)c1ccc(NC(=O)COC(=O)c2c3c(nc4ccccc24)/C(=C\c2cccs2)CCC3)cc1	-6	0%	-1%	-1
C=C1NN(CC#N)C(=O)N1c1ccc(OCc2ccccc2)cc1	nt	nt	0%	nt
CN(C(=O)c1ccc(NC(=O)Cc2cccc(NC(=O)C3CCN(C(=O)CCc4ccccc4)CC3)c2)cc1)C1CCCC1	?	7%	2%	-18
Cc1nnc(N=c2ssnc2Cl)o1	-83*	4%	-3%	-86
O=C(c1ccccc1)c1ccccn1	1	3%	-1%	1
c1ccc(CNc2ncnc3ccc(-c4ccc5c(c4)OCO5)cc23)cc1	nt	nt	3%	nt
CC(C)C(c1nnnn1C(C)(C)C)N1CCOCC1 (configuration not stated)	-61*	3%	-4%	-4
O=C1C=CC(=O)N1c1ccc(OC(F)F)cc1	-55*	1%	-13%	-20
COc1ccc(OC)c(NC(=O)CCN2CCN(c3ccccc3)CC2)c1	-53*	0%	-3%	30*
CC(=O)Nc1ccccc1-c1nc(CNC(=O)c2ccc(C)cc2)c(C)o1	nt	nt	0%	nt
O=C(/C=C/c1cccc([N+](=O)[O-])c1)n1cnc2ccccc21	-104*	?	16%	-11
CC(CC(=O)Nc1ccc(C(N)=O)cc1)c1ccccc1 (configuration not stated)	?	0%	0%	-3
COC(=O)c1ccc(/C=C/c2ccc3cccc(OC)c3n2)cc1	4	0%	2%	31*
CCc1ccc(NC(=O)N(CCCN2CCOCC2)C(C)c2cc3cccc(OC)c3o2)cc1 (configuration not stated)	-53*	0%	-4%	-14
OC(COCc1ccccc1)CN1CCN(c2ccccc2F)CC1 (configuration not stated)	15	0%	-1%	51*
Cc1cnc(=O)[nH]c1SCc1cccc(C(F)(F)F)c1	6	4%	-3%	-2
CCOc1cc(/C=N/NC(=O)c2cc(-c3cccc(OC)c3)nc3ccccc23)ccc1O	96	4%	-3%	35*
CC(C)N1[N]C(=C2C=c3cc(O)ccc3=N2)c2c(N)ncnc21	nt	nt	-6%	nt
COc1ccccc1N1CCN(CCCC(=O)c2ccc(F)cc2)CC1	-98*	2%	-5%	-88
COc1ccc(N=C2C(=O)Nc3ccccc32)cc1	?	5%	-1%	-43
COc1ccc(CN2CCCC(n3cc(C(=O)N4CCCCC4)nn3)C2)c(OC)c1C (configuration not stated)	nt	nt	-4%	nt
COc1ccc(C)cc1Nc1ccc(C(=O)O)cc1[N+](=O)[O-]	?	0%	2%	-10
CN1CCN(CCCN2c3ccccc3Sc3ccc(C(F)(F)F)cc32)CC1	-104*!	-3%	-9%	-14
O=C(C1CCCCN1S(=O)(=O)c1ccccc1)N1CCN(Cc2ccccc2)CC1 (configuration not stated)	?	0%	-2%	-49
CCC(C)c1ccc(NC(=S)Nc2ccc(OC)cc2C)cc1 (configuration not stated)	-133*	0%	-2%	23
CCOC(=O)Cn1c(=O)oc2cc(S(=O)(=O)Nc3cccc(C)c3)ccc21	-59*	2%	14%	-4
Cn1c(SCc2nc(-c3ccccc3)no2)nnc1-c1cccs1	11	0%	-1%	32*
CC(C)Nc1nc(NC(C)C)nc(N(C)N)n1	-53*	-1%	-5%	-10
O=C(NC(=S)Nc1cccc(NC(=S)NC(=O)c2ccccc2)c1)c1ccccc1	-21	15%	2%	-10
O=C(N/N=C/c1c(O)ccc2ccccc12)Nc1ccccc1	-57*	?	0%	-15

From PubChem
